Experimental findings from PubChem BioAssay (EPA / NIEHS) are described below.

Records with an inconclusive call do not appear. Calls of active or inactive are those of the source. The calls were made as follows, unless noted: active = hit-call score of the fitted dose curve at least 0.9, where 1 is the maximum; inactive = score below 0.9.

System in one test: not listed separately
Description: UKN2_HCS_IMR90_cell_viability: Viability Assessment in the University of Konstanz (UKN) Leist Lab Neural Crest Cell Migration Assay in human induced IMR90 Pluripotent Stem Cells (UKN2) (AID 2284233).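 Also: viability of neural crest cells differentiated from IMR90 iPSC measured by calcein-AM fluorescence imaging; cells exposed to compound for 24 h after a 24 h migration phase.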
Conditions: not given
A digest of the protocol:
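Human IMR90-derived neural crest cells were allowed to migrate for 24 h into a cell-free zone, then exposed to test chemicals for 24 h. Calcein-AM and Hoechst staining with high-content imaging gave viability, analysed against DMSO baseline.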
Turning to `Nc1ccn([C@@H]2O[C@H](CO)[C@@H](O)C2O)c(=O)n1` (some centres not stated), the result was inactive.
With `O=C(CCCN1CCC(O)(c2ccc(Cl)cc2)CC1)c1ccc(F)cc1`, the call was inactive.
For `CC(C)c1c(C(=O)Nc2ccccc2)c(-c2ccccc2)c(-c2ccc(F)cc2)n1CC[C@@H](O)C[C@@H](O)CC(=O)O`, the compound was called inactive.

System in a further test: not listed separately
The test can be described thus: CCTE_Mundy_HCI_Cortical_NOG_NeuronCount: CCTE's Neurite Outgrowth Assay in rat cortical cells for Neuron Count, Mundy Lab (AID 2284236; active = hit-call score of the fitted dose curve at least 0.9, where 1 is the maximum;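 also: neurons counted by imaging betaIII-tubulin and Hoechst stained cortical cells; cells exposed to compound for about 48 hours before fixation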).
Conditions: not given
A digest of the protocol:
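Read-out: neuron number by high-content imaging of betaIII-tubulin (Alexa Fluor-488) and Hoechst-labelled rat primary cortical cells.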
For orientation: AC50 means the concentration giving half of the maximal activity seen. As to `Nc1ccn([C@@H]2O[C@H](CO)[C@@H](O)C2O)c(=O)n1` (some centres not stated), the AC50 was 2.74 µM (active).
On to `O=C(CCCN1CCC(O)(c2ccc(Cl)cc2)CC1)c1ccc(F)cc1`, for which the compound was called inactive.
Take `CC(=O)Nc1ccc(O)cc1`: the compound was classed as inactive.
`O=C1NS(=O)(=O)c2ccccc21`: the outcome was inactive.
Turning to `CN(Cc1cnc2nc(N)nc(N)c2n1)c1ccc(C(=O)N[C@@H](CCC(=O)O)C(=O)O)cc1`, the outcome was inactive.
For the compound `CC(C)c1c(C(=O)Nc2ccccc2)c(-c2ccccc2)c(-c2ccc(F)cc2)n1CC[C@@H](O)C[C@@H](O)CC(=O)O`, the AC50 is 7.8 µM (active).

System in the next test: not listed separately
The test can be described thus: CCTE_Mundy_HCI_Cortical_NOG_BPCount: CCTE's Neurite Outgrowth Assay in rat cortical cells for Branch Point Count, Mundy Lab (AID 2284237).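 As to AC50: branch points counted about two days after chemical exposure.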
Conditions: not given
A digest of the protocol: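 Measured 50.33 h after dosing, this morphology endpoint uses rat primary cortical cultures labelled for betaIII-tubulin. Branch points are quantified by high-content imaging, with DMSO as negative control and baseline.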
As to `O=C1NS(=O)(=O)c2ccccc21`, the compound was called inactive.
As for `CN(Cc1cnc2nc(N)nc(N)c2n1)c1ccc(C(=O)N[C@@H](CCC(=O)O)C(=O)O)cc1`, the result was inactive.
With `CC(C)c1c(C(=O)Nc2ccccc2)c(-c2ccccc2)c(-c2ccc(F)cc2)n1CC[C@@H](O)C[C@@H](O)CC(=O)O`, the AC50 was 0.0896 µM (active).

Read-out in another test: Collagen I, COL1A1 (gene 1277)
The test can be described thus: BSK_MyoF_CollagenI: BioMAP Diversity Plus: MyoF Assay for Collagen I Biomarker Activity (AID 2284238). The settings on record: primary human lung fibroblasts. A digest of the protocol: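 Collagen I levels measured by ELISA on human lung fibroblast cultures 24 h post-dosing, with curve fitting in the positive direction relative to DMSO; SRB staining of parallel wells marked cytotoxicity.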
Consider `Cc1cccc2c1ccc1ccccc12`, for which the outcome was inactive.
For the compound `C=CC(=C)CC/C=C(\C)CCC=C(C)C`, the result was inactive.
Regarding `CCOC(=O)CN[C@@H](C(=O)N1CC[C@H]1C(=O)NCc1ccc(/C(N)=N/O)cc1)C1CCCCC1`, the outcome was inactive.
On to `NC(=NCCCCCCN=C(N)/N=C(\N)Nc1ccc(Cl)cc1)/N=C(\N)Nc1ccc(Cl)cc1`, for which the half-maximal activity concentration (AC50) is 1.21 µM (active).
Regarding `O=C1OC2(c3ccccc31)c1cc(I)c(O)c(I)c1Oc1c2cc(I)c(O)c1I`, the AC50 is 5.89 µM (active).
On the same count and under the same terms, to `CCCCCCCCCCCCCCCCCC[N+](C)(C)Cc1ccccc1` belongs 1.02 µM (active).
Still for that read-out and setting: to `COC1=CC(=O)C[C@@H](C)[C@]12Oc1c(Cl)c(OC)cc(OC)c1C2=O` belongs 20 µM (active).
For `COCN(COC)c1nc(N(COC)COC)nc(N(COC)COC)n1`, the result was inactive.
On the same count and under the same terms, to `CCCCC(CC)C(=O)OCCOCCOCCOCCOC(=O)C(CC)CCCC` (configuration not stated) belongs “inactive”; to `CN(Cc1cnc2nc(N)nc(N)c2n1)c1ccc(C(=O)N[C@@H](CCC(=O)O)C(=O)O)cc1`, “inactive”.
For the compound `CCCCCc1ccc(O)cc1`, the AC50 is 24 µM (active).
Consider `O=C(NO)c1ccccc1`, for which the result was inactive.
Regarding `C=COC(=O)C(C)(C)CCCCCC`, the AC50 was 34.2 µM (active).
For `O=C(NCc1ncc(C(F)(F)F)cc1Cl)c1c(Cl)cccc1Cl`, the outcome was inactive.
The same measure, in the same setting: to `O=S(=O)(O)C(F)(F)C(F)(F)C(F)(F)C(F)(F)C(F)(F)C(F)(F)C(F)(F)C(F)(F)C(F)(F)C(F)(F)F` belongs “inactive”; to `C[C@]12CC[C@@H]3c4ccc(O)cc4CC[C@H]3[C@@H]1C[C@@H](O)[C@@H]2O`, “inactive”.

System in a further test: not listed separately
The test can be described thus: CCTE_Mundy_HCI_hNP1_Casp3_7: CCTE's Caspase-Glo 3/7 Assay in human neuroprogenitor cells for Apoptosis, Mundy Lab (AID 2284240).
Conditions: not given
The method, boiled down: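 Apoptosis is scored by activated caspase-3/7 luminescence in WA09-derived neural progenitor cells, measured 26.5 h after chemical dosing. Values represent gain of signal relative to DMSO vehicle.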
For `Nc1ccn([C@@H]2O[C@H](CO)[C@@H](O)C2O)c(=O)n1` (some centres not stated), the AC50 is 0.207 µM (active).
With `O=C(CCCN1CCC(O)(c2ccc(Cl)cc2)CC1)c1ccc(F)cc1`, the concentration at half-maximal activity (AC50) was 70.7 µM (active).
For the compound `CC(=O)Nc1ccc(O)cc1`, the call was inactive.
In the case of `O=C1NS(=O)(=O)c2ccccc21`, the call was inactive.
For `CN(Cc1cnc2nc(N)nc(N)c2n1)c1ccc(C(=O)N[C@@H](CCC(=O)O)C(=O)O)cc1`, the result was inactive.
For `CC(C)c1c(C(=O)Nc2ccccc2)c(-c2ccccc2)c(-c2ccc(F)cc2)n1CC[C@@H](O)C[C@@H](O)CC(=O)O`, the AC50 was 12.1 µM (active).

System in the next test: not listed separately
The test can be described thus: CCTE_Mundy_HCI_hNP1_CellTiter: CCTE's Cell Titer-Glo 2 Assay in human neuroprogenitor cells for Viability, Mundy Lab (AID 2284241; active = hit-call score of the fitted dose curve at least 0.9, where 1 is the maximum;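 as to AC50: a hit is a drop in ATP luminescence versus DMSO meaning reduced viability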).
Conditions: not given
The method, boiled down:
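Human neural progenitor cells (hNP1, WA09-derived) were plated on poly-L-ornithine/laminin and grown 40 to 44 hours at 37 °C, 5% CO2 before chemical addition. Twenty-four hours later, ATP was measured by CellTiter-Glo luminescence; loss of signal versus DMSO indicates reduced viability.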
A general note: In ATP-based viability assays light output follows the ATP content of the culture.
In the case of `O=C1NS(=O)(=O)c2ccccc21`, the compound was classed as inactive.
In the case of `CN(Cc1cnc2nc(N)nc(N)c2n1)c1ccc(C(=O)N[C@@H](CCC(=O)O)C(=O)O)cc1`, the compound was called inactive.
Regarding `CC(C)c1c(C(=O)Nc2ccccc2)c(-c2ccccc2)c(-c2ccc(F)cc2)n1CC[C@@H](O)C[C@@H](O)CC(=O)O`, the AC50 is 12.8 µM (active).

System in a further test: not listed separately
Description: CCTE_Mundy_HCI_Cortical_Synap_Neur_Matur_NeuronCount: CCTE's Synaptogenesis and Neurite Maturation Assay in rat cortical cells for Neuron Count, Mundy Lab (AID 2284242; active = hit-call score of the fitted dose curve at least 0.9, where 1 is the maximum;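 as to AC50: hits reduce neuron count versus DMSO baseline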).
Conditions: not given
The method, boiled down:
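Neuron number was scored by automated high-content imaging of Hoechst- and MAP2-labelled rat primary cortical cells. Glial growth was arrested with AraC at DIV 5, compounds were applied from DIV 7, and cultures ended at DIV 12.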
Consider `Nc1ccn([C@@H]2O[C@H](CO)[C@@H](O)C2O)c(=O)n1` (some centres not stated), for which the AC50 is 10.8 µM (active).
For the compound `O=C(CCCN1CCC(O)(c2ccc(Cl)cc2)CC1)c1ccc(F)cc1`, the AC50 was 21.9 µM (active).
For the compound `O=C1NS(=O)(=O)c2ccccc21`, the outcome was inactive.
On the same count and under the same terms, to `CN(Cc1cnc2nc(N)nc(N)c2n1)c1ccc(C(=O)N[C@@H](CCC(=O)O)C(=O)O)cc1` belongs “inactive”.
Consider `CC(C)c1c(C(=O)Nc2ccccc2)c(-c2ccccc2)c(-c2ccc(F)cc2)n1CC[C@@H](O)C[C@@H](O)CC(=O)O`, for which the AC50 was 5.15 µM (active).
